For eight molecules, growth results are on record in PubChem BioAssay (NCI).

About 83,000 compounds went through this panel and 20% of them were active in at least one assay; those are over-represented in the sample as a whole.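 Testing used 96-well plates and a 48-hour single-concentration exposure. Example: -40 means 40% of the starting cells died.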 Unmarked numbers belong to inactive results. Activity calls are given as the source filed them. Rule for the calls: active = growth percent below 10; inactive = the rest.

Test systems include SR leukemia; RPMI-8226 leukemia; OVCAR-8 ovarian; OVCAR-5 ovarian; OVCAR-4 ovarian; SK-OV-3 ovarian; IGROV1 ovarian; OVCAR-3 ovarian; HS 578T breast; NCI/ADR-RES ovarian; T-47D breast; BT-549 breast; MDA-MB-435 melanoma; SW-620 colon; MCF7 breast; HCT-116 colon; HCC-2998 colon; KM12 colon.
Test in all cases: NCI-60 one-dose screen, 48 h (100 = growth as untreated, 0 = no growth, -100 = all killed)
Common to all, as to conditions: 10 µM unless noted

Regarding `Nc1nc(Br)nc2c1ncn2C1CC(O)C(CO)O1` (centres undefined), the growth with SR leukemia was 52.2%; in the experiment with RPMI-8226 leukemia, 73.5%; in the experiment on OVCAR-8 ovarian it was 35.9%; in the experiment on OVCAR-5 ovarian, 76.3%; in the experiment with OVCAR-4 ovarian, 81.9%; in the experiment with SK-OV-3 ovarian it was 94.2%. The growth in the experiment on IGROV1 ovarian is 96.3%; in the experiment with OVCAR-3 ovarian, 80.9%; with HS 578T breast it was 91.7%; with NCI/ADR-RES ovarian, 22.3%; with T-47D breast, 70.1%; in the experiment on BT-549 breast, 50.1%. Besides, the growth in the experiment with MDA-MB-435 melanoma was 56.5%; in the experiment on SW-620 colon, 60.1%; in the experiment on MCF7 breast, 28.4%; in the experiment with HCT-116 colon, 37.9%; in the experiment with HCC-2998 colon, 58.9%; in the experiment with KM12 colon it was 78.6%.
With `COc1cc2ncnc(Nc3ccc(OCc4cccc(F)c4)c(Cl)c3)c2cc1NC(=O)C1CCCC1`, the growth with SR leukemia is 91%; in the experiment on RPMI-8226 leukemia it was 89.9%; in the experiment with OVCAR-8 ovarian, 76.9%; in the experiment with OVCAR-5 ovarian, 88.9%; in the experiment with OVCAR-4 ovarian, 100%; with SK-OV-3 ovarian, 13%. The growth was 52.2% in the experiment on IGROV1 ovarian; 77.9% in the experiment on OVCAR-3 ovarian; 91.8% with HS 578T breast; 71.6% in the experiment on NCI/ADR-RES ovarian; 24.9% with T-47D breast; 103% in the experiment on BT-549 breast. Also, the growth was 89.4% in the experiment with MDA-MB-435 melanoma; 98.4% with SW-620 colon; 84.4% with MCF7 breast; 83.4% in the experiment on HCT-116 colon; 103% in the experiment with HCC-2998 colon; 94.9% with KM12 colon.
Take `O=C1/C(=C\c2ccco2)SC(=S)N1CCc1ccc(O)cc1`: the growth in the experiment on SR leukemia is 95.7%; in the experiment with RPMI-8226 leukemia, 83.1%; in the experiment on OVCAR-8 ovarian, 102%; in the experiment with OVCAR-5 ovarian, 103%; with OVCAR-4 ovarian it was 90.3%; in the experiment with SK-OV-3 ovarian, 100%. Further, the growth is 94.6% in the experiment on IGROV1 ovarian; 105% in the experiment on OVCAR-3 ovarian; 99.5% in the experiment with HS 578T breast; 103% in the experiment with NCI/ADR-RES ovarian; 67.6% with T-47D breast; 87.2% in the experiment with BT-549 breast. The growth was 93.7% with MDA-MB-435 melanoma; 109% in the experiment on SW-620 colon; 114% with MCF7 breast; 96.1% with HCT-116 colon; 116% in the experiment with HCC-2998 colon; 85.5% in the experiment on KM12 colon.
For the molecule `Cc1ccc(-c2nc([P+](c3ccccc3)(c3ccccc3)c3ccccc3)c(N3CCOCC3)o2)cc1`, the growth was 5.72% (active) in the experiment with SR leukemia; -24.2% (active) with RPMI-8226 leukemia; 3.78% (active) with OVCAR-8 ovarian; 18.9% in the experiment on OVCAR-5 ovarian; 12.3% in the experiment on OVCAR-4 ovarian; -43.9% (active) in the experiment with SK-OV-3 ovarian. The growth in the experiment on IGROV1 ovarian is 1.46% (active); with OVCAR-3 ovarian, -0.275% (active); in the experiment with HS 578T breast, 16.8%; with NCI/ADR-RES ovarian it was 86%; in the experiment on T-47D breast, -20.4% (active); with BT-549 breast it was -13% (active). Moreover, the growth is -6.62% (active) in the experiment with MDA-MB-435 melanoma; 9.9% (active) in the experiment with SW-620 colon; 2.74% (active) with MCF7 breast; 1.88% (active) in the experiment on HCT-116 colon; 14.1% in the experiment with HCC-2998 colon; -22.4% (active) in the experiment on KM12 colon.
Regarding `Cc1cc2nc3c4cc(Cl)ccc4n(CCN(C)C)c3nc2cc1C`, the growth with SR leukemia was 5.12% (active); with RPMI-8226 leukemia, -11.5% (active); in the experiment on OVCAR-8 ovarian, 19.1%; in the experiment on OVCAR-5 ovarian, 21.8%; with OVCAR-4 ovarian it was 27.1%; in the experiment with SK-OV-3 ovarian it was 31.1%. In addition, the growth in the experiment with IGROV1 ovarian is 4.29% (active); in the experiment on OVCAR-3 ovarian, 32.9%; with HS 578T breast it was 45.5%; in the experiment on NCI/ADR-RES ovarian, 13.6%; with T-47D breast, 30.5%; in the experiment with BT-549 breast, 53.6%. The growth in the experiment on MDA-MB-435 melanoma is 1.97% (active); with SW-620 colon, -21.9% (active); in the experiment on MCF7 breast it was -37.9% (active); in the experiment on HCT-116 colon, -12.7% (active); in the experiment with HCC-2998 colon it was -23.7% (active); with KM12 colon it was 19.1%.
As for `COc1cccc(-c2nn(-c3ccccc3)cc2-c2ccnc(NCCCNS(=O)(=O)c3ccc(C(F)(F)F)cc3)c2)c1`, the growth in the experiment with SR leukemia was -13.1% (active); with RPMI-8226 leukemia, 13.3%; with OVCAR-8 ovarian it was 30.7%; in the experiment with OVCAR-5 ovarian, 50.1%; in the experiment on OVCAR-4 ovarian, 33.5%; in the experiment on SK-OV-3 ovarian, 37.7%. The growth in the experiment on IGROV1 ovarian was 39.6%; in the experiment on OVCAR-3 ovarian, 36%; in the experiment with HS 578T breast, 38.7%; with NCI/ADR-RES ovarian it was 22.8%; in the experiment on T-47D breast it was -2.76% (active); in the experiment on BT-549 breast, 36.6%. Besides, the growth was 27.1% with MDA-MB-435 melanoma; 47.7% in the experiment on SW-620 colon; 16.9% with MCF7 breast; 22.9% in the experiment on HCT-116 colon; 20% in the experiment on HCC-2998 colon; 23.8% in the experiment with KM12 colon.
In the case of `CCN1CCN(C(=O)[C@]23CCC(C)(C)C[C@@H]2C2=CC[C@@H]4[C@@]5(C)C/C(=C/c6ccncc6)C(=O)C(C)(C)[C@@H]5CC[C@@]4(C)[C@]2(C)CC3)CC1`, the growth with SR leukemia is -29.1% (active); in the experiment on RPMI-8226 leukemia, -32.1% (active); in the experiment with OVCAR-8 ovarian it was 7.29% (active); in the experiment on OVCAR-5 ovarian it was -20.4% (active); in the experiment with OVCAR-4 ovarian it was 6.7% (active); with SK-OV-3 ovarian, 16.2%. Also, the growth with IGROV1 ovarian was -9.63% (active); in the experiment with OVCAR-3 ovarian it was -85.7% (active); with HS 578T breast it was -23.6% (active); in the experiment with NCI/ADR-RES ovarian it was -49.2% (active); in the experiment on T-47D breast it was -2.08% (active); in the experiment with BT-549 breast, -5.92% (active). Also, the growth is -29.9% (active) in the experiment with MDA-MB-435 melanoma; -54.1% (active) with SW-620 colon; -53.6% (active) in the experiment on MCF7 breast; -92.4% (active) in the experiment with HCT-116 colon; -68.8% (active) in the experiment on HCC-2998 colon; -39.9% (active) in the experiment with KM12 colon.
`CC1(C)CC[C@]2(C(=O)NCCNCCN)CC[C@]3(C)C(=CC[C@@H]4[C@@]5(C)CCC(=O)C(C)(C)[C@@H]5CC[C@]43C)[C@@H]2C1`: the growth in the experiment with SR leukemia was -45.6% (active); in the experiment on RPMI-8226 leukemia, -19.9% (active); in the experiment with OVCAR-8 ovarian, 21.4%; in the experiment with OVCAR-5 ovarian, 106%; in the experiment with OVCAR-4 ovarian, 65.3%; with SK-OV-3 ovarian it was 89.9%. Also, the growth in the experiment with IGROV1 ovarian is 23.8%; in the experiment with OVCAR-3 ovarian it was -27.2% (active); in the experiment on HS 578T breast, 79%; in the experiment on NCI/ADR-RES ovarian, 93.2%; in the experiment with T-47D breast, -71.1% (active); with BT-549 breast, 83.5%. Moreover, the growth in the experiment with MDA-MB-435 melanoma was 61%; with SW-620 colon, -78.4% (active); in the experiment on MCF7 breast it was -23.8% (active); with HCT-116 colon, -54% (active); in the experiment with HCC-2998 colon it was 24.5%; in the experiment with KM12 colon, 9.99% (active).
